Laboratory results reported in PubChem BioAssay AID1159580 (chemical genetic matrix, 2015).
“And” between values parts separate entries of the source, which are not always exact repeats. Equal values may be shown once. Hit rate of the full screen: of about 5,500 compounds, about 2,000 (36%) were called active. Inconclusive results (about 18%) are left out. Rule as the data show it: active = normalized growth mostly below about 0.91 (no sharp cut-off); inconclusive = no clear call, values can overlap the other calls; inactive = mostly above about 0.92. The list shows a part of the results.

Assay: chemical genetic growth profiling, strain panel (AID 1159580);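 also: tested at 20 µM; growth read once vehicle control cultures reached saturation at 30 °C; 1 = growth at the plate median or of vehicle wells; lower values mean less growth of the strain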
Settings: S. cerevisiae deletion strains, growth OD
[1] = locus YHR030C, strain SLT2, hits give low values
[2] = locus YHR079C, strain IRE1, hits give low values
[3] = locus YJL095W, strain BCK1, hits give low values
[4] = locus YJR066W, strain TOR1, hits give low values
[5] = locus YLR113W, strain HOG1, hits give low values
[6] = locus YNL183C, strain NPR1, hits give low values
[7] = locus YOR231W, strain MKK1, hits give low values
[8] = locus YPL256C, strain CLN2, hits give low values

Measured: normalized growth

CC(CCC(=O)O)[C@H]1CCC2C3C(=O)C[C@@H]4CC(=O)CC[C@]4(C)C3CC(=O)[C@@]21C (stereo not given in full)
inactive: locus YAL021C, strain ccr4, hits give low values 0.995 | locus YAL026C, strain drs2, hits give low values 1 | locus YAL030W, strain snc1, hits give low values 0.994 | locus YBL061C, strain skt5, hits give low values 0.994 | locus YBR009C, strain hhf1, hits give low values 0.995 | locus YBR023C, strain chs3, hits give low values 0.993 | locus YBR171W, strain sec66, hits give low values 0.982 | locus YBR231C, strain swc5, hits give low values 0.994 | locus YBR279W, strain paf1, hits give low values 0.982 | locus YCL011C, strain gbp2, hits give low values 0.987 | locus YCL016C, strain dcc1, hits give low values 0.984 | locus YCL061C, strain MRC1, hits give low values 0.987 | locus YCL069W, strain vba3, hits give low values 0.995 | locus YCR088W, strain abp1, hits give low values 0.994 | locus YDL005C, strain med2, hits give low values 0.986 | locus YDL040C, strain nat1, hits give low values 0.991 | locus YDR001C, strain nth1, hits give low values 0.993 | locus YDR069C, strain doa4, hits give low values 1 | locus YDR137W, strain rgp1, hits give low values 1.01 | locus YDR159W, strain sac3, hits give low values 1.01 | locus YDR195W, strain ref2 0.999 | locus YDR297W, strain sur2, hits give low values 0.996 | locus YDR334W, strain swr1, hits give low values 0.993 | locus YDR335W, strain msn5, hits give low values 0.997 | locus YDR392W, strain spt3, hits give low values 0.932 | locus YEL003W, strain gim4, hits give low values 1.01 | locus YEL037C, strain rad23, hits give low values 0.99 | locus YEL061C, strain CIN8 (second series), hits give low values 0.99 | locus YER015W, strain faa2, hits give low values 1.01 | locus YER016W, strain bim1, hits give low values 0.999 | locus YER111C, strain swi4, hits give low values 0.998 | locus YER155C, strain BEM2 (second series), hits give low values 0.999 | locus YFR010W, strain ubp6, hits give low values 0.992 | locus YGL167C, strain pmr1, hits give low values 0.992 | locus YGL173C, strain kem1, hits give low values 0.989 | locus YGL227W, strain vid30, hits give low values 0.985 | locus YGL240W, strain doc1, hits give low values 1.01 | locus YGL253W, strain hxk2, hits give low values 0.991 | locus YHR013C, strain ard1, hits give low values 0.99 | locus YHR027C, strain rpn1, hits give low values 0.995 | [1] 1.02 | [2] 1.02 | locus YHR142W, strain chs7, hits give low values 0.952 | locus YJL092W, strain hpr5, hits give low values 0.993 | locus YJL095W, strain BCK1 (second series), hits give low values 0.991 | [3] 1.01 | locus YJL115W, strain asf1, hits give low values 0.991 | locus YJL129C, strain trk1, hits give low values 1.01 | locus YJL154C, strain vps35, hits give low values 0.993 | locus YJL164C, strain tpk1, hits give low values 0.99 | locus YJL166W, strain qcr8, hits give low values 0.989 | locus YJL187C, strain SWE1, hits give low values 0.99 | [4] 0.975 | locus YKL160W, strain elf1, hits give low values 0.977 | locus YKR026C, strain gcn3, hits give low values 0.993 | locus YKR091W, strain srl3, hits give low values 0.99 | locus YLL001W, strain dnm1, hits give low values 0.975 | locus YLL026W, hits give low values 0.998 | locus YLL041C, strain sdh2, hits give low values 0.993 | locus YLR027C, strain aat2, hits give low values 0.991 | [5] 1.05 | locus YLR221C, strain rsa3, hits give low values 0.964 | locus YLR258W, strain gsy2, hits give low values 0.992 | locus YLR262C, strain YPT6 (second series), hits give low values 1 | locus YLR320W, strain mms22, hits give low values 0.971 | locus YLR342W, strain FKS1, hits give low values 0.99 | locus YLR357W, strain rsc2, hits give low values 0.986 | locus YLR370C, strain arc18, hits give low values 0.993 | locus YLR384C, strain iki3, hits give low values 0.978 | locus YML120C, strain ndi1, hits give low values 0.989 | locus YMR058W, strain fet3, hits give low values 0.999 | locus YMR125W, strain sto1, hits give low values 0.982 | locus YMR129W, hits give low values 0.99 | locus YMR205C, strain PFK2, hits give low values 0.989 | locus YMR231W, strain pep5, hits give low values 0.999 | locus YNL071W, strain lat1, hits give low values 0.997 | [6] 0.997 | locus YNL209W, strain ssb2, hits give low values 0.997 | locus YNL248C, strain rpa49, hits give low values 0.982 | locus YNL322C, strain KRE1 (second series), hits give low values 0.992 | locus YNR049C, strain mso1, hits give low values 0.992 | locus YOR001W, strain rrp6, hits give low values 1.02 | locus YOR070C, strain gyp1, hits give low values 0.996 | locus YOR080W, strain dia2, hits give low values 0.994 | locus YOR083W, strain WHI5, hits give low values 0.969 | locus YOR106W, strain vam3, hits give low values 0.974 | [7] 1.07 | locus YOR265W, strain rbl2, hits give low values 0.998 | locus YOR270C, strain vph1, hits give low values 0.957 | locus YOR290C, strain snf2, hits give low values 0.993 | locus YPL051W, strain arl3, hits give low values 1.01 | locus YPL078C, strain atp4, hits give low values 0.98 | locus YPL106C, strain sse1, hits give low values 0.975 | locus YPL240C, strain hsp82, hits give low values 1 | [8] 1.02

CC(CCC(=O)O)[C@H]1CCC2C3CC[C@@H]4CC(=O)CC[C@]4(C)C3C=C[C@@]21C (stereo not given in full)
inactive: locus YBR021W, strain FUR4, hits give low values 0.906 | locus YBR229C, strain ROT2, hits give low values 1.03 | locus YCL029C, strain bik1, hits give low values 0.984 | locus YDL074C, strain BRE1, hits give low values 0.992 | locus YDL101C, strain DUN1, hits give low values 1.02 | locus YDL185W, strain tfp1, hits give low values 1.02 | locus YDL192W, strain arf1, hits give low values 1 | locus YDR101C, strain arx1, hits give low values 0.967 | locus YDR162C, strain NBP2, hits give low values 0.999 | locus YDR318W, strain mcm21, hits give low values 0.982 | locus YDR388W, hits give low values 1.01 | locus YDR502C, strain sam2, hits give low values 0.928 | locus YEL061C, strain CIN8, hits give low values 1.03 | locus YER110C, hits give low values 1.05 | locus YER155C, strain BEM2, hits give low values 1.06 | locus YER167W, strain BCK2, hits give low values 1.05 | locus YGL086W, strain mad1, hits give low values 0.971 | locus YGL248W, strain PDE1, hits give low values 0.963 | locus YGR078C, strain PAC10, hits give low values 1.02 | locus YGR135W, strain pre9, hits give low values 0.953 | locus YGR229C, strain SMI1, hits give low values 0.904 | locus YGR252W, strain gcn5, hits give low values 0.779 | [1] 1.06 and 0.918 | locus YHR079C, strain IRE1 (second series), hits give low values 1.03 | [2] 0.944 | locus YHR094C, strain hxt1, hits give low values 1.03 | locus YHR129C, strain ARP1, hits give low values 1.04 | locus YHR200W, strain rpn10, hits give low values 1.03 | locus YIL066C, strain RNR3, hits give low values 1.02 | locus YIL073C, strain SPO22, hits give low values 0.955 | locus YIL125W, strain kgd1, hits give low values 0.98 | locus YIR030C, strain dcg1, hits give low values 1.02 | [3] 0.959 and 0.937 | locus YJL134W, strain LCB3, hits give low values 1.05 | locus YJL168C, strain set2, hits give low values 1.03 | locus YJL187C, strain SWE1 (second series), hits give low values 0.986 | locus YJR043C, strain POL32, hits give low values 0.985 | [4] 0.893 | locus YKL068W, hits give low values 1.04 | locus YKL085W, strain MDH1 (second series), hits give low values 1.03 | locus YKL085W, strain MDH1, hits give low values 1.03 | locus YKL190W, strain CNB1, hits give low values 1.04 | locus YKR001C, strain vps1, hits give low values 0.955 | locus YLR039C, strain RIC1, hits give low values 0.953 | locus YLR058C, strain SHM2, hits give low values 1.01 | locus YLR102C, strain apc9, hits give low values 1.03 | [5] 0.882 | locus YLR262C, strain YPT6, hits give low values 0.895 | locus YLR268W, strain sec22, hits give low values 0.949 | locus YLR330W, strain CHS5, hits give low values 1.04 | locus YLR342W, strain FKS1 (second series), hits give low values 0.87 | locus YLR371W, strain rom2, hits give low values 1.05 | locus YLR418C, strain cdc73, hits give low values 0.889 | locus YML016C, strain PPZ1, hits give low values 1.04 | locus YML032C, strain rad52, hits give low values 0.959 | locus YML124C, strain tub3, hits give low values 1.04 | locus YMR078C, strain ctf18, hits give low values 1.03 | locus YMR223W, strain ubp8, hits give low values 0.969 | locus YMR307W, strain GAS1, hits give low values 0.875 | locus YNL067W, strain RPL9B, hits give low values 0.971 | locus YNL153C, strain GIM3, hits give low values 0.966 | [6] 0.883 | locus YNL233W, strain BNI4, hits give low values 1.02 | locus YNL250W, strain rad50, hits give low values 1 | locus YNL271C, strain bni1, hits give low values 0.992 | locus YNL298W, strain CLA4, hits give low values 0.926 | locus YNL307C, strain MCK1, hits give low values 1.02 | locus YNL322C, strain KRE1, hits give low values 1.04 | locus YNR052C, strain pop2, hits give low values 0.931 | locus YOL006C, strain TOP1, hits give low values 0.944 | locus YOL012C, strain htz1 1.95 | locus YOL147C, strain pex11, hits give low values 1.03 | locus YOR061W, strain CKA2, hits give low values 1.01 | locus YOR069W, strain VPS5, hits give low values 1.02 | locus YOR136W, strain idh2, hits give low values 1.03 | locus YOR144C, strain elg1, hits give low values 0.988 | [7] 0.913 | locus YOR316C, strain cot1, hits give low values 1.03 | locus YPL055C, strain LGE1, hits give low values 1.01 | locus YPL241C, strain CIN2, hits give low values 1.04 | [8] 0.963 | locus YPR119W, strain clb2, hits give low values 1.05 | locus YPR141C, strain kar3, hits give low values 1.05 | locus YPR163C, strain tif3, hits give low values 1 | locus YPR167C, strain met16, hits give low values 1.01 | strain wtn01, hits give low values 0.931
active: locus YDL035C, strain GPR1, hits give low values 0.832 | locus YGL078C, strain dbp3, hits give low values 0.87 | locus YKL009W, strain mrt4, hits give low values 0.809 | locus YOR184W, strain ser1, hits give low values 0.795
